Compound activity as filed in PubChem.
AMA1 RON2 block = qHTS for Inhibitors of AMA1-RON; Towards Development of Antimalarial Drug Lead: Primary Screen; 0.2% of 360,000 active; AID 720542, 2013; Potency, µM (titrated, usually from 58.2 µM), hits mostly inhibitors; AlphaScreen AMA1-biotinylated RON2 peptide binding; Plasmodium falciparum AMA1 (3D7) - RON2 peptide interaction; note: nearly all actives have a fitted effect of over 45% in size
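AMA1 (3D7) with his tag at 25 nM final met compounds first, then biotinylated RON2 peptide at 25 nM; detection used donor plus acceptor beads, 10 µg/mL apiece, read by AlphaScreen after 30 min at room temperature.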
Pf growth 96h = Primary qHTS for delayed death inhibitors of the malarial parasite plastid, 96 hour incubation. Potency, µM (series often up to 28.7 µM), actives largely listed as inhibitors. P. falciparum luciferase reporter growth, 96 h. 6.9% of 320,000 active. AID 504834, 2011
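P. falciparum expressing integrated firefly luciferase, in erythrocytes at 2% hematocrit, 0.05% parasitemia, incubated with compounds 96 h at 37 C, 5% CO2. Growth inhibition read as loss of luminescence; two-generation exposure targets delayed-death apicoplast inhibitors.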
Pf growth 48h = Primary qHTS for delayed death inhibitors of the malarial parasite plastid, 48 hour incubation; AID 504832, 2011; Potency, µM (highest dose often 28.7 µM), usual class: inhibitors; P. falciparum luciferase growth in erythrocytes, 48 h; 5.9% of 310,000 active
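Firefly luciferase activity from engineered P. falciparum reports growth; inhibitors lower the luminescent signal. Cultures contained 2% hematocrit erythrocytes at 0.1% final parasitemia.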
SARS PLP yeast = qHTS of Yeast-based Assay for SARS-CoV PLP; S. cerevisiae expressing SARS-CoV PLpro, growth rescue; Potency, µM (titrated, usually from 32.9 µM), usual class: activators; 0.19% of 330,000 active; AID 485353, 2010; calls by dose curve; note: nearly all actives have a fitted effect of over 55% in size
Large screens that a line does not name were inactive. Sampled rows, rich in hits. Any-hit rate of the full collection: about 9.4%. Unless noted, calls come from the whole dose curve; as a rule, active = well fitted curve in the direction sought with a large enough effect; inconclusive = small, poorly fitted or top-dose-only effect, or another doubt; inactive = no such curve, though single readings can be large; an effect the other way counts as inactive or inconclusive.

CN(C)c1ccc(CN(C(=O)c2ccco2)C2CCS(=O)(=O)C2)cc1 (configuration not stated)	Pf growth 96h 5.2µM
S=C(N/N=C/c1ccccc1Cl)Nc1ccccc1	Pf growth 96h inconclusive, Pf growth 48h inconclusive, SARS PLP yeast inconclusive
OC(CN1CCN(c2cccc(Cl)c2)CC1)c1ccc(F)cc1 (configuration not stated)	Pf growth 96h inconclusive, Pf growth 48h inconclusive
CCOC(=O)C1=C(C)N(C)C(=S)NC1c1c(OCC)ccc2ccccc12 (configuration not stated)	Pf growth 96h inconclusive, Pf growth 48h inconclusive
O=C(NC1CCCCC1)N1CCN(S(=O)(=O)c2ccc(F)cc2)CC1	Pf growth 96h inconclusive
CN(c1ccc(OCC(=O)OCC(=O)NC2CCCC2)cc1)S(=O)(=O)c1ccc2ccccc2c1	none
COc1ccc2c(c1)CC[C@@H]1[C@@H]2CC[C@]2(C)[C@@H](C(C)=O)C[C@@H]12	none
CC(=O)Nc1ccc(NC(=O)CCCCCN2C(=O)c3ccccc3C2=O)cc1	none (no result: Pf growth 48h)
O=S(=O)(Nc1cccc(-c2ccc(N3CCCCCC3)nn2)c1)c1ccccc1F	Pf growth 96h 15µM
NC1=NC2(CCCCC2)N=C(Nc2ccc(F)cc2F)N1	Pf growth 96h 3.7µM, Pf growth 48h inconclusive
O=C(CCN1N=C(c2ccccc2)CCC1=O)NCC1CCCO1 (configuration not stated)	Pf growth 96h 3.7µM
CN(c1ccccc1)S(=O)(=O)c1cccc(NC(=O)c2ccc3ncsc3c2)c1	Pf growth 96h 10µM, Pf growth 48h inconclusive
Cc1ccccc1/C=C/c1nc2ccccc2c(=O)[nH]1	none
COC(=O)CSc1nc2ncc(Cl)cc2[nH]1	Pf growth 96h 13µM
Cc1nc(-c2cccc(NC(=O)c3cccs3)c2)cs1	Pf growth 96h inconclusive, Pf growth 48h inconclusive
Cc1cc2c(OCC(O)CNCc3ccco3)cccc2[nH]1 (configuration not stated)	Pf growth 96h 3.3µM, Pf growth 48h 2.9µM
CC(Oc1ccccc1Cl)C(=O)Nc1ccc(S(=O)(=O)N2CCCC2)cc1 (configuration not stated)	Pf growth 48h 13µM
O=C(c1cccs1)N1CCN(S(=O)(=O)c2ccc(F)cc2)CC1	Pf growth 96h 0.47µM
CN(CCNC(=O)c1ccc(N2CCCC2=O)cc1)CCc1ccccc1	Pf growth 96h 8.3µM, Pf growth 48h inconclusive
CCOc1cc(/C=N/Nc2nnc(C)n2N)ccc1OC(C)=O	Pf growth 96h inconclusive
CCCC(=O)NC(c1ccco1)c1c(O)ccc2ccccc12 (configuration not stated)	Pf growth 96h inconclusive, Pf growth 48h inconclusive
CC(C)C(=O)Nc1c(-c2ccccc2F)c(=O)c2ccccc2n1C	none
CC1=NN(c2ccccc2)C(=O)C1N=Nc1ccc(S(N)(=O)=O)cc1 (configuration not stated)	Pf growth 48h inconclusive
COCc1[nH]nc2c1C(c1ccc(OC)cc1)C(C#N)=C(N)O2 (configuration not stated)	Pf growth 96h 1.3µM
Cc1ncc([N+](=O)[O-])n1CCOC(=O)NC(NCc1ccccc1)C(Cl)(Cl)Cl (configuration not stated)	Pf growth 96h 0.33µM, Pf growth 48h 8.3µM
CC(NC(=O)c1ccccc1Cl)C(=O)OCc1cn2cc(Cl)ccc2n1 (configuration not stated)	none (no result: Pf growth 96h, Pf growth 48h)
CCOC(=O)c1c(NC(=O)CN2C(=O)NC3(CCCCC3)C2=O)sc(C)c1-c1ccc(C)cc1	Pf growth 96h 9.28µM, Pf growth 48h 14.7µM
CC(=O)Nc1ccc(NC(=O)Cc2ccc(-c3ccccc3)cc2)cc1	none
Cc1cc(C)n(-c2nc3ccccc3c(=O)n2OCC(=O)OCc2ccccc2)n1	Pf growth 96h inconclusive, Pf growth 48h 1.5µM
CCOC(=O)/C=C1\CC(C(=O)OCC)Oc2ccccc21 (configuration not stated)	none (no result: Pf growth 96h, Pf growth 48h)
O=C(COc1cccc2ccccc12)N1c2ccccc2CCc2ccccc21	Pf growth 96h inconclusive, Pf growth 48h 10µM
Cc1onc(-c2c(Cl)cccc2Cl)c1C(=O)NC(C)(C)CO	none (no result: Pf growth 96h)
O=C(NCc1ccccc1)c1cccc(COc2ccc3c(c2)CCC3)c1	none
O=C(Nc1nnc(SCCC2OCCO2)s1)C1CC(=O)N(c2ccc(F)cc2)C1 (configuration not stated)	Pf growth 96h 10µM, Pf growth 48h inconclusive
O=S(=O)(c1ccc(F)cc1)N1CCN(C(=S)NC2CC2)CC1	Pf growth 96h inconclusive, Pf growth 48h 2.6µM
COc1ccc(-c2nc(CS(=O)CC(=O)NC3CCCCC3)c(C)o2)cc1OC (configuration not stated)	Pf growth 96h inconclusive, Pf growth 48h inconclusive
CN(C)/N=C/C=C1\CC/C(=C\c2ccc(F)c(F)c2)C1=O	none (no result: Pf growth 96h, Pf growth 48h, SARS PLP yeast)
Oc1cccc(C(O)CNCc2ccc(-c3ccccc3)cc2)c1 (configuration not stated)	none
CC(C(=O)NC1CCCC1)N(Cc1ccco1)C(=O)c1snc(C(=O)NC2CCCC2)c1N (configuration not stated)	Pf growth 48h 13.1µM (no result: Pf growth 96h)
CCOC(=O)c1ccc(NC(=O)C(C)NS(=O)(=O)c2ccc(OC)cc2)cc1 (configuration not stated)	Pf growth 48h inconclusive
O=c1[nH]c2ccc(N/C(=N/S(=O)(=O)c3ccccc3)c3ccccc3)cc2[nH]1	Pf growth 96h 4.15µM
O[C@H]1[C@H]2[C@H](O)CCCN2C[C@H]1O	Pf growth 96h 9.5µM (no result: AMA1 RON2 block, SARS PLP yeast)
CC(C)(C)c1ccc(C(=O)N/C(=C\c2cccs2)C(=O)N2CCOCC2)cc1	none
COc1cc(C(C[N+](=O)[O-])c2c(-c3ccccc3)cc3ccccn23)cc(OC)c1OC (configuration not stated)	Pf growth 96h 12µM (no result: Pf growth 48h)
CCOC(=O)c1ccc2c(c1)n(CCCS(=O)(=O)[O-])c(/C=C/c1ccc(Cl)cc1)[n+]2CC	Pf growth 96h inconclusive, Pf growth 48h 9.3µM
N=c1c2ccccc2nnn1-c1ccccc1[N+](=O)[O-]	none (no result: Pf growth 96h, Pf growth 48h, SARS PLP yeast)
CC(C)c1ccc(-n2c(-c3ccccc3)c[n+]3c2CCc2ccccc2-3)cc1	Pf growth 96h 0.83µM, Pf growth 48h 1µM
N#C/C(=N/Nc1ccc(OC(F)(F)F)cc1)C(N)=S	Pf growth 96h 1.7µM, Pf growth 48h 6.6µM
CC1C(=O)N2CCCc3cc(S(=O)(=O)N4CCN(c5ccccc5F)CC4)cc1c32 (configuration not stated)	Pf growth 48h 11.7µM
